A selection: hits, their analogues and other compounds. The true share with any hit is near 2.9%.
PP1 counter: blocks human PP1-alpha phosphatase, a PP5 counter-screen; purified PP1alpha, OMFP fluorescence; inhibition, % at 6.7 µM; AID 2235; 320,000 compounds, 0.9% hits; P62136;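 active = inhibition above the mean inhibition of all tested compounds plus 3 SD, computed separately for each screening campaign, cut at about 15% in these data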
GRK2 inh: blocks RNA aptamer binding to human GRK2. P25098. bead flow cytometry, FAM-aptamer displacement from GRK2. inhibition of aptamer binding, % at 10 µM. 330,000 compounds, 0.59% hits. AID 488847;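 active = inhibition of aptamer binding above 40%, roughly 3 SD of noise, on plates passing a quality check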;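 also: median bead fluorescence of bound FAM aptamer so fluorescent compounds give negative values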
NadD inh: NadD (S. aureus) enzyme inhibition. purified NadD enzyme, colorimetric absorbance read-out. inhibition, % at 20 µM. 360,000 compounds, 0.78% hits; in the data active = inhibition above about 26%
Exocytosis inh: lytic granule exocytosis inhibition; TALL-104 LAMP-1 surface exposure, flow cytometry; cells stimulated with thapsigargin and PMA; inhibition, % at 10 µM; 360,000 compounds, 0.66% hits;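 active = inhibition above about 55%, limit read from the data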
Beta2AR agonist: human beta-2 adrenergic receptor agonism by FAP; response, % (concentration not given with the values); 340,000 compounds, 0.43% hits; AID 504454; Am2.2-beta2AR cells, FAP receptor internalization, flow cytometry;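 active = response above a set limit, near 3 SD of response in nonfluorescent compounds, cut at about 42% in these data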
Target sequence (P07550 whole entry, looked up): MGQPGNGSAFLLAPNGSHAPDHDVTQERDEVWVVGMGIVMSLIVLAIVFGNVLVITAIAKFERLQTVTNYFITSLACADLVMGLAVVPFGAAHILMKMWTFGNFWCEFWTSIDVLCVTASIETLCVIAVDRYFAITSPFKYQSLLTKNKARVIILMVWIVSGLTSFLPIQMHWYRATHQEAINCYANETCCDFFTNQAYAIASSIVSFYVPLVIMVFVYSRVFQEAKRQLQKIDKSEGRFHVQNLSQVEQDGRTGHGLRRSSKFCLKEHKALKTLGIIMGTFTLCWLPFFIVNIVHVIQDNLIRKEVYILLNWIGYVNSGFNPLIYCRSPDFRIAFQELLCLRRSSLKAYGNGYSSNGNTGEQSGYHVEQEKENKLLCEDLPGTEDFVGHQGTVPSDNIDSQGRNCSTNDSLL
Hits are given with their value; - = inactive; . = no result shown.

SMILES	PP1 counter	GRK2 inh	NadD inh	Exocytosis inh	Beta2AR agonist
CCOC(=O)c1sc(NC(=O)CSc2nnnn2-c2ccccc2)nc1C	-	-	-	-	-
CN1/C(=C\C(=O)c2cccnc2)C(C)(C)c2ccccc21	-	-	-	-	-
COc1ccc(N(CC(=O)N2CCN(c3ccc(F)cc3)CC2)S(=O)(=O)c2c(C)noc2C)cc1	-	-	-	-	-
COc1cccc(C(=O)NCCS(=O)(=O)N2CCN(c3ccccc3)CC2)c1OC	.	.	-	-	.
COc1ccc(C2NCCc3c2[nH]c2ccccc32)cc1COc1ccc(F)cc1 (configuration not stated)	17	-	-	-	-
CC(=O)Nc1ccc(-c2ccnc3c2CC(C(=O)NCC2CCOCC2)O3)cc1 (configuration not stated)	.	.	-	-	.
C[C@@H](NC(=O)c1cc2c([nH]c3ccccc32)c(-c2ccccc2)n1)C(=O)O	-	-	-	-	-
O=C(O)CN1C(=O)/C(=C\c2cc(Br)ccc2OCc2ccc(F)cc2)SC1=S	17	-	-	-	-
Cc1cc(C)cc(NS(=O)(=O)c2ccc3[nH]cc(C(=O)N4CCc5ccccc54)c(=O)c3c2)c1	-	-	-	-	-
Cc1ccc(NC(=O)c2ccc(NCCCN3CCC(C)CC3)c([N+](=O)[O-])c2)cc1F	-	-	-	68	-
CC(=O)n1cc(N(C(=O)CCl)c2ccccc2)c2ccccc21	-	-	-	-	-
CCN1Cc2c(/C=C/c3ccccc3)nc3ccc(OC)cc3c2N(c2cccc(Cl)c2)C1	-	-	-	65	-
CCOC(=O)c1cc(-c2ccc(OC)cc2)nn1-c1ccccc1C(=O)O	17	-	-	-	-
COc1ccc(/C=N/n2nnnc2N)c(OC)c1	.	-	-	-	-
COc1ccc(/C=C/C(=O)N2CCN(c3ccccn3)CC2)c2ccccc12	-	-	-	-	-
CCc1nnc(NC(=O)C2c3ccccc3Oc3ccccc32)s1	-	-	-	-	-
COC(=O)c1nnn(-c2nonc2N)c1CN1CCc2ccccc21	-	-	-	-	-
COc1ccccc1N1CCN(C(=O)c2ccc3c(c2)NC(=O)C(CSCc2ccccc2C)N3)CC1 (configuration not stated)	23	-	.	.	.
CCC(CC)Nc1ccc(C(CC(N)=O)NC(=O)Cc2cccc3ccccc23)cc1[N+](=O)[O-] (configuration not stated)	17.3	-	-	-	-
COc1ccccc1N1CCN(C(=O)c2cccc(C(=O)N3CCN(c4ccccc4OC)CC3)c2)CC1	-	-	-	-	-
Clc1ccc2c(c1)C(N1CCNCC1)Cc1ccccc1S2 (configuration not stated)	-	-	-	73.4	-
COCCn1c(SCC(=O)Nc2ccc(NC(=O)c3ccco3)c(OC)c2)nc2ccccc2c1=O	-	-	-	94	-
O=C(/C=C/c1ccc(OCCCF)cc1)Nc1ccnc(-c2ccncc2)n1	15.6	-	-	-	-
CC1CCN(Cc2c(C(=O)N/N=C/c3cccc(C(F)(F)F)c3)nnn2-c2nonc2N)CC1	16	-	-	-	-
COC(=O)c1[nH]c2ccccc2c1NC(=O)CNC1CCCCC1	-	-	-	-	-
SMILES	PP1 counter	GRK2 inh	NadD inh	Exocytosis inh	Beta2AR agonist
CC(C)(C)NC(=O)c1cc([N+](=O)[O-])ccc1N1CCCCC1	-	-	-	-	-
Cc1ccccc1C(=O)N1CCN(c2ccccn2)CC1	-	45	-	-	-
COc1ccc(NC(=O)COc2ccccc2C)cc1S(=O)(=O)N1CCCCC1	-	-	-	-	-
CC(C)C[C@H]1CN=C(Nc2ccccc2)N1CC1CCC(C(C)(C)C)CC1 (some centres not stated)	-	-	-	93	-
Cc1ccc(C(=O)N/C(=C\c2ccc(-c3ccccc3[N+](=O)[O-])o2)C(=O)NCCCN2CCOCC2)cc1	-	-	-	91	-
Cc1cc(C)c(C)c(S(=O)(=O)Nc2ccccc2N2CCOCC2)c1C	.	-	-	-	-
CC(=O)c1cccc(Nc2nc(-c3cccc([N+](=O)[O-])c3)cs2)c1	16.1	-	-	-	-
O=C(N/N=C/c1ccccc1F)c1ccccc1OCc1ccccc1	-	-	-	107	-
O=C(O)c1ccccc1-c1ccccc1C(=O)Nc1ccc2c(c1)[nH]c(=O)c1ccccc12	15	-	-	-	-
